Assay outcomes (PubChem)
CRFBP-R2 agonist: agonists of human CRF-binding protein/CRF-R2 receptor complex | HEK293 CRF-R2/CRF-BP, calcium dye fluorescence (FLIPR); percent of saturating CRF peptide response | activation, % at 13.2 µM | 350,000 tested, 0.46% active | AID 588473;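 active means activation of at least 50%, plus an integration ratio under a set limit after plate pattern correction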
HNF4A DNA FP: change in binding of human HNF4 alpha to DNA; activity change, % at 10 µM; HNF4a-FITC DNA binding, fluorescence polarization, 1 h; P41235; AID 1224865; 360,000 tested, 0.3% active; in the data active means activity change above about 30%, passing the limit was not always enough
Target sequence (P41235 whole entry, looked up): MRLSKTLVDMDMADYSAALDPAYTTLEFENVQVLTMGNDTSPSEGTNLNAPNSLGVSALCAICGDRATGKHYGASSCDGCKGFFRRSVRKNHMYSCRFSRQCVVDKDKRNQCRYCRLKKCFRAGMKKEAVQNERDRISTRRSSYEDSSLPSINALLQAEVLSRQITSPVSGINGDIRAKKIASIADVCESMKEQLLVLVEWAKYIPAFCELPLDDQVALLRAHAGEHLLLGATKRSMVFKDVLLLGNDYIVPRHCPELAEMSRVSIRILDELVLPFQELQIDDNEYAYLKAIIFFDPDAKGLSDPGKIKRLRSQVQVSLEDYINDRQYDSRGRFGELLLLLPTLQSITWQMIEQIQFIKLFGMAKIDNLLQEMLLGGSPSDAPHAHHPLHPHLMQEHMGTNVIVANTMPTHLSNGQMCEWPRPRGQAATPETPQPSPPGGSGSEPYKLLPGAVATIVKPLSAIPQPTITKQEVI
IDE inh: inhibits human insulin-degrading enzyme in HEK cells. P14735. FAbetaB cleavage, fluorescence polarization. inhibition, % at 5.59 µM. 320,000 tested, 0.41% active. AID 434962;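 active means percent inhibition above the average of all tested compounds plus 3 SD, set per screening campaign, cut at about 16% in these data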;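 further: IDE supplied by intact live HEK cells; FP after avidin binding of uncleaved biotin substrate so inhibition keeps polarization high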
IDE act: activators of human insulin-degrading enzyme in cells | P14735 | HEK cells, FAbeta-B cleavage, fluorescence polarization; 0% vehicle, 100% cell-free pure enzyme wells | activation, % at 5.96 µM | 340,000 tested, 0.073% active;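 active means activation above the mean of all tested compounds plus 3 SD, set per screening campaign, cut at about 17% in these data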
TPT1 inh: blocks Candida albicans tRNA 2'-phosphotransferase; recombinant caTPT1, FP RNA substrate dephosphorylation; AID 1962; inhibition, % at 5 µM; 300,000 tested, 0.81% active;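 active means inhibition above the mean of all tested compounds plus 3 SD, set per screening campaign, cut at about 24% in these data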
A number is an active result; - = inactive; . = no result shown. Most compounds without a hit are left out; they make up all but 1.4% or so of the library.

SMILES | CRFBP-R2 agonist | HNF4A DNA FP | IDE inh | IDE act | TPT1 inh
CCOC(=O)[C@]12CCCC=C1N(CCc1ccc(OC)c(OC)c1)C(=O)[C@H](CC(=O)NCCc1ccccc1OC)C2 | . | - | . | . | .
NS(=O)(=O)c1cc2c(cc1Cl)NC(CC1CCCC1)NS2(=O)=O (configuration not stated) | - | - | - | - | -
COc1ccc2[nH]c3c(c2c1)CCN1C(=O)C(CC(=O)NCC24CC5CC(CC(C5)C2)C4)C[C@H](C(=O)N(C(C)C)C(C)C)[C@@]31C (some centres not stated) | - | - | . | - | .
CCN(CC)CC(O)c1ccc2ccc3ccc(O)cc3c2c1 (configuration not stated) | - | - | . | - | .
O=C1C=C(c2ccccc2)C(c2ccccc2)C1O (configuration not stated) | 77 | - | . | - | .
Cc1cc(Oc2ccc(C#N)cc2)nc(N2CCOCC2)n1 | - | - | - | 28 | -
O=C(NN1C(=O)/C(=C/c2cc([N+](=O)[O-])ccc2O)SC1=S)c1ccccc1O | . | . | - | . | 53
CC1CCN(S(=O)(=O)c2ccc(C(C)C)cc2)CC1 | 90 | - | - | - | -
CCOc1ccc(OCC)c(S(=O)(=O)n2ccnc2C)c1 | - | 48 | - | - | -
CC1(C)C(=O)Nc2ccccc2N1C(=O)COC(=O)CNS(=O)(=O)c1ccc(F)c(F)c1F | - | - | - | - | .
Cc1nnc(SCC(=O)Nc2ccc3c(c2)OCCO3)n1CC1CCCO1 (configuration not stated) | - | - | - | - | -
Cc1ccc(Cn2c(=N)n(CC(=O)c3ccc([N+](=O)[O-])cc3)c3ccccc32)cc1 | - | 64 | - | - | -
NC(=S)N/N=C/c1cccc(O)c1O | - | - | - | - | -
O=C1C2=C(SCCS2)C(=O)N1CCCO | 59 | - | - | - | -
CC(CNS(=O)(=O)c1ccccc1)(c1ccccc1)N1CCCCC1 (configuration not stated) | - | - | - | - | -
CCN(Cc1ccccc1)C(=O)CSc1ncn[nH]1 | - | - | - | - | -
CCOc1cc(/C=N/NC(=O)c2ccc(CN3CCOCC3)cc2)ccc1OC | - | - | - | - | -
Cc1ccc2oc(=O)c(/C=C(\O)c3cccs3)nc2c1 | 120.0 | - | - | - | -
Cc1cc(C)c(-c2c(O)c3c(n(C)c2=O)CC(C)(C)CC3=O)c(C)c1 | - | - | - | - | -
O=[N+]([O-])c1ccc(-c2ccc(/C=N/Nc3nc(N4CCCCC4)nc(N4CCCCC4)n3)o2)cc1 | 69 | - | . | . | .
CCCCN(C=O)c1c(CC)nc2c(OCCOc3ccc(F)cc3)cccn12 | . | - | . | . | .
COc1cc2c(cc1OC)C(c1c(Cl)cccc1Cl)NC(=O)C2 (configuration not stated) | 52 | - | - | - | -
COc1cc(OC)cc(C(=O)NC(=S)NNC(=O)[C@H]2C[C@@H]2c2ccccc2)c1 | 163 | - | - | - | -
CC(C)(C)NC(=O)NC(=O)CN1CCN(c2ccccc2)CC1 | - | - | - | - | -
Cc1cccc(C)c1NC(=O)C(C1CC1)n1c(=O)c(-c2cc3ccccc3[nH]2)nc2ccccc21 (configuration not stated) | . | - | . | . | .
SMILES | CRFBP-R2 agonist | HNF4A DNA FP | IDE inh | IDE act | TPT1 inh
CC(=O)NC1CC2CCCC(C1)N2C(=O)Nc1ccc(Cl)c(C(F)(F)F)c1 (configuration not stated) | - | 30 | - | - | -
Cc1cc(/C=N/NC(N)=S)c(O)c(/C=N/NC(N)=S)c1 | 157 | - | - | - | -
O=C(N/N=C/c1ccc([N+](=O)[O-])cc1)c1cc2ccccc2o1 | - | - | - | - | -
O=[N+]([O-])c1cccc(/C=N/Nc2nc(NCc3ccccc3)nc(N3CCOCC3)n2)c1O | 69 | - | - | - | -
CCOC(=O)C1CCN(c2c(NCc3ccc(C(=O)N(C)Cc4ccccc4)cc3)c(=O)c2=O)CC1 | - | - | - | - | -
CCOC(=O)c1ccc(N(CC(=O)NC2CCCCC2)C(=O)CNC(=O)c2ccco2)cc1 | - | - | - | - | -
Cc1ccc2nc3c(cc(C(=O)NC4CCS(=O)(=O)C4)n3Cc3ccccc3)c(=O)n2c1 (configuration not stated) | - | - | - | - | -
Cc1ccc([C@H]2N[C@]3(CCCN(Cc4cccn4C)C3=O)[C@H]3C(=O)N(C)C(=O)[C@@H]23)cc1 | - | - | . | . | .
COc1ccc(CCn2c(C3CCCCC3)nc3c(c(=O)c4ccccc4n3C)c2=O)cc1 | 62 | - | - | . | -
CC(O)CN(CC(C)O)c1ccc2c(c1)Cc1cc([N+](=O)[O-])ccc1-2 (configuration not stated) | 197 | - | . | - | .
NC(=S)NNC(=O)C12CC3CC(CC(C3)C1)C2 | 125 | - | - | - | -
COc1ccc(NC(=O)N(C)C[C@@H]2Oc3ccc(NC(=O)NC(C)C)cc3CC(=O)N([C@H](C)CO)C[C@@H]2C)cc1 | - | - | - | - | .
C/C=C(\C)C(=O)OC1[C@H](OC(C)=O)C2(CO)C(CC1(C)C)C1=CCC3C4(C)CCC(O[C@@H]5O[C@H](C(=O)O)[C@@H](O[C@@H]6O[C@H](CO)[C@@H](O)[C@H](O)[C@H]6O)[C@H](O)[C@H]5O[C@H]5O[C@H](CO)[C@@H](O)[C@H](O)[C@H]5O)[C@](C)(CO)C4CCC3(C)[C@]1(C)C[C@H]2O (some centres not stated) | 159 | - | . | - | .
CCOC(=O)N1CCN(CC(O)c2ccc3cc[nH]c3c2)CC1 (configuration not stated) | 58 | - | - | - | -
CC1CCCC(C)N1C(=O)COC(=O)c1nn(C)c(=O)c2ccccc12 (configuration not stated) | - | - | - | - | -
COc1cc(S(=O)(=O)Nc2ccc(C)cc2)ccc1N=Cc1c(C)c(C#N)c(=O)n(C)c1O | 80 | - | - | . | -
C/C(CC(=O)Nc1ccc(N(C)C)cc1)=N\NC(=O)c1ccncc1 | - | - | - | 18 | -
COc1ccc2[nH]c3c4c(ccc3c2c1)C(=O)C=CC4=O | - | 46 | . | - | .
CC(C)c1cc(-c2cc(C(=O)Nc3ccccc3)on2)nc(NCC2CC2)n1 | . | . | - | . | -
CCC(C)N1C(=O)S/C(=C/c2ccc(N3CCOCC3)cc2C)C1=O (configuration not stated) | - | - | - | - | -
COc1cc(CNC2CCCC2)cc(OC)c1OC | - | - | - | 18 | -
COc1ccc(NC(=O)C/C(C)=N/NC(=O)c2cnccn2)cc1 | - | 30 | - | - | -
OCCCc1nc2n(n1)C(c1cccs1)C=C(c1ccc(Br)cc1)N2 (configuration not stated) | . | . | 135 | . | -
CCCCCCc1cc2cc(C(=O)NC)c(=N)oc2cc1O | 286 | - | - | - | -
CSCCC(=O)N1CC[C@@H](N2CCN(c3ccccc3F)CC2)[C@H](O)C1 | - | - | - | - | -
SMILES | CRFBP-R2 agonist | HNF4A DNA FP | IDE inh | IDE act | TPT1 inh
CN(C)NC(=S)Nc1ccc2nc(-c3ccccn3)c(-c3ccccn3)nc2c1 | 59 | - | - | - | -
CCOC(=O)c1sc2nc(OCc3cccnc3)cc(C)c2c1N | . | - | . | . | .
N#C/C(N=Nc1ccccc1O)=N\Nc1ccccc1O | 61 | - | - | - | -
COc1ccc2c(c1)C(=O)O[C@@H](c1ccccc1)C[C@@H](O)C(=O)CC2 | . | - | . | . | .
COC(=O)c1sc(NC(=O)/C=C/c2ccccc2Cl)nc1C | - | 47 | - | - | -
COCCN(Cc1cc2ccc(C)cc2[nH]c1=O)S(=O)(=O)c1ccccc1 | - | - | - | - | -
